Consider 14 molecules from ChEMBL document CHEMBL2218924, “A broad activity screen in support of a chemogenomic map for kinase signalling research and drug discovery” (Biochem J, 2013).

Molecules are shown by their SMILES.

Test [1] concerns the target Ribosomal protein S6 kinase beta-1 (Homo sapiens) (UniProt P23443). As to conditions: at 1 µM.
Test [2] shares this target. The settings on record: at 10 µM.
Test [3] concerns the target Serine/threonine-protein kinase Nek6 (Homo sapiens) (UniProt Q9HC98). The settings on record: at 1 µM.
For test [4] the target is unchanged. As to conditions: at 10 µM.
Test [5] deals with Serine/threonine-protein kinase Nek7 (Homo sapiens) (UniProt Q8TDX7). As to conditions: at 1 µM.
Test [6] shares this target. As to conditions: at 10 µM.
In test [7] the target is T1, Serine/threonine-protein kinase NLK (Homo sapiens) (UniProt Q9UBE8).
T1 sequence (whole entry): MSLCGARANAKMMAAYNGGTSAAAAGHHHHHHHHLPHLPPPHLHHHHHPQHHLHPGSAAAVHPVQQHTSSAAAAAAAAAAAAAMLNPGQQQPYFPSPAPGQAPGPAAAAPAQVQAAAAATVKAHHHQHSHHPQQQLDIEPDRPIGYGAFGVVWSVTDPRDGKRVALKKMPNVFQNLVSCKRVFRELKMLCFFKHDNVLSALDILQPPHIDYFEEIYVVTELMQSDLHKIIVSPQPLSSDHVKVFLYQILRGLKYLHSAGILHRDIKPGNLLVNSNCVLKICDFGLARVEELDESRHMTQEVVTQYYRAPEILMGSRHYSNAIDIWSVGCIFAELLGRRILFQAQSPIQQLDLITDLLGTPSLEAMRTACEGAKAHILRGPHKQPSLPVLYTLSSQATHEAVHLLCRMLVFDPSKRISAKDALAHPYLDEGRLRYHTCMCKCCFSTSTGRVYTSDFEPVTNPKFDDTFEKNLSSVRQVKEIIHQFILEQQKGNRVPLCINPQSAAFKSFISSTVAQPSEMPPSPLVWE
The settings on record: at 1 µM.

Test [8] addresses T1, Serine/threonine-protein kinase NLK (Homo sapiens). As to conditions: at 10 µM.
In test [9] the target is Serine/threonine-protein kinase PAK 2 (Homo sapiens) (UniProt Q13177). As to conditions: at 1 µM.
For test [10] the target is unchanged. The settings on record: at 10 µM.
In test [11] the target is Serine/threonine-protein kinase PAK 4 (Homo sapiens) (UniProt O96013). As to conditions: at 1 µM.
Test [12] shares this target. The settings on record: at 10 µM.
In test [13] the target is Serine/threonine-protein kinase PAK 5 (Homo sapiens) (UniProt Q9P286). The settings on record: at 1 µM.
For test [14] the target is unchanged. The settings on record: at 10 µM.
In test [15] the target is Serine/threonine-protein kinase PAK 6 (Homo sapiens) (UniProt Q9NQU5). The settings on record: at 1 µM.
The target is the same in test [16]. As to conditions: at 10 µM.
In test [17] the target is PAS domain-containing serine/threonine-protein kinase (Homo sapiens) (UniProt Q96RG2). The settings on record: at 10 µM.
The target of test [18] is Activated CDC42 kinase 1 (Homo sapiens) (UniProt Q07912). As to conditions: at 1 µM.
The target is the same in test [19]. The settings on record: at 10 µM.
Test [20] addresses ALK tyrosine kinase receptor (Homo sapiens) (UniProt Q9UM73). The settings on record: at 1 µM.

Chain of Serine/threonine-protein kinase Nek6 (Homo sapiens) (Q9HC98 whole entry): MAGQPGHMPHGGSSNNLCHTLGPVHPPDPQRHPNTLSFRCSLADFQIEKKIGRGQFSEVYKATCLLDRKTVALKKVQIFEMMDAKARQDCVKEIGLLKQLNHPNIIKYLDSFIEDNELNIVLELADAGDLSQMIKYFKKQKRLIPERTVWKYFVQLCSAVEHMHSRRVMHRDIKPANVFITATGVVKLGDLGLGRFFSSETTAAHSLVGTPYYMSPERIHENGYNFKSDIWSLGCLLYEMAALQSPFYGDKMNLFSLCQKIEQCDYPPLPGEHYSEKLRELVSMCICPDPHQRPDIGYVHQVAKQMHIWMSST
Chain of Serine/threonine-protein kinase PAK 6 (Homo sapiens) (Q9NQU5 whole entry, looked up): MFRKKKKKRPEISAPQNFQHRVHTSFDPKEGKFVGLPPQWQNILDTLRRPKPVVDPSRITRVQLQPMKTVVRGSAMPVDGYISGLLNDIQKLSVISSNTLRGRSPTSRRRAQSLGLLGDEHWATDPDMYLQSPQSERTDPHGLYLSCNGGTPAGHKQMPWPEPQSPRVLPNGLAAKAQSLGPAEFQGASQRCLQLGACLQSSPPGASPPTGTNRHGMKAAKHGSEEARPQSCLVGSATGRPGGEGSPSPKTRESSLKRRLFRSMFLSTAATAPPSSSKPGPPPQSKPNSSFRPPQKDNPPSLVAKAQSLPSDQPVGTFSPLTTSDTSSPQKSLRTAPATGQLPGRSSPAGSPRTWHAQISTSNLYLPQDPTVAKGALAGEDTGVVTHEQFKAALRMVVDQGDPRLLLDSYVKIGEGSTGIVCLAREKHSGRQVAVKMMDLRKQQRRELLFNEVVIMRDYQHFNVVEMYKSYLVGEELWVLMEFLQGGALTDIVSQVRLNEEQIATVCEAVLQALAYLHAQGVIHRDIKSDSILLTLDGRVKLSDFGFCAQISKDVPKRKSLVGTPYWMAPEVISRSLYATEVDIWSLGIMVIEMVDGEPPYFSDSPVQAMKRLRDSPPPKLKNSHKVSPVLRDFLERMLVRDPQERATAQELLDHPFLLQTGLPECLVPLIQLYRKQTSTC
Chain of Serine/threonine-protein kinase Nek7 (Homo sapiens) (Q8TDX7 whole entry, looked up): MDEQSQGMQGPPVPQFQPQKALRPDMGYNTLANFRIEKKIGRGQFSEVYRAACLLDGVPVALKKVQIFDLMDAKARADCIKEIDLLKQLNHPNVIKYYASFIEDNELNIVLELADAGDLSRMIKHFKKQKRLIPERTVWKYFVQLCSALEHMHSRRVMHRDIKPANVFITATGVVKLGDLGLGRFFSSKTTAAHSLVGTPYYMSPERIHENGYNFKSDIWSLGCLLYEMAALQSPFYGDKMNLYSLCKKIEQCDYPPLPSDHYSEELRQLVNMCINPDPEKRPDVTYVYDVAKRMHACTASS
Chain of Activated CDC42 kinase 1 (Homo sapiens) (Q07912 whole entry, looked up): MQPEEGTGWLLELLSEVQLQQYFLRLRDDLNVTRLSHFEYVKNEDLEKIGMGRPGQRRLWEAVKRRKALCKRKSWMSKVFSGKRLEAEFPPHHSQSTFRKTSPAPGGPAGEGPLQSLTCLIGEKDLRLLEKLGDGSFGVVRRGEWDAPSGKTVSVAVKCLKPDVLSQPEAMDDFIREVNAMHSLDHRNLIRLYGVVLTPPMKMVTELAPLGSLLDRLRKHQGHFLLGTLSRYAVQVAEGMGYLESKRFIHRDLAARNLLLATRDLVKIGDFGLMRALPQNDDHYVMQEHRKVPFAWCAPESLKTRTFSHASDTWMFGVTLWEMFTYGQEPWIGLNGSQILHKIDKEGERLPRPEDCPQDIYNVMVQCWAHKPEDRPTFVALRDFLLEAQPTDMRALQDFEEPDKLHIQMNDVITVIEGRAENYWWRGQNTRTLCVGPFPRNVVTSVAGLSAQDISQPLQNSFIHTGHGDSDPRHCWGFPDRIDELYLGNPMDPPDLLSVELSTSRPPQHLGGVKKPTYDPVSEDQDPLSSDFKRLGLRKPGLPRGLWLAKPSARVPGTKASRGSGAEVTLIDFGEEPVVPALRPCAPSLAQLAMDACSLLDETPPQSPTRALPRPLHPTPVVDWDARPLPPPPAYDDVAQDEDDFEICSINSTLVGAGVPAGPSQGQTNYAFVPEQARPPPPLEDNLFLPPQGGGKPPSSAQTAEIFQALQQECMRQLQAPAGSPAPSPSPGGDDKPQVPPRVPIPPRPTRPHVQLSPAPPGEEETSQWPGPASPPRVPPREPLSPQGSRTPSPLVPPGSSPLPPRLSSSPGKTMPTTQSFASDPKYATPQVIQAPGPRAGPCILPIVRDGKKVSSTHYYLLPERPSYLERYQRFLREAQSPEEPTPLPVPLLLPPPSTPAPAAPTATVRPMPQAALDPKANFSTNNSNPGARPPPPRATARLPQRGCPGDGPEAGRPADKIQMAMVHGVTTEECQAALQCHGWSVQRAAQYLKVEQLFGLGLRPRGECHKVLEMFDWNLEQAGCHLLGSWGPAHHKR
Chain of Serine/threonine-protein kinase PAK 4 (Homo sapiens) (O96013 whole entry, looked up): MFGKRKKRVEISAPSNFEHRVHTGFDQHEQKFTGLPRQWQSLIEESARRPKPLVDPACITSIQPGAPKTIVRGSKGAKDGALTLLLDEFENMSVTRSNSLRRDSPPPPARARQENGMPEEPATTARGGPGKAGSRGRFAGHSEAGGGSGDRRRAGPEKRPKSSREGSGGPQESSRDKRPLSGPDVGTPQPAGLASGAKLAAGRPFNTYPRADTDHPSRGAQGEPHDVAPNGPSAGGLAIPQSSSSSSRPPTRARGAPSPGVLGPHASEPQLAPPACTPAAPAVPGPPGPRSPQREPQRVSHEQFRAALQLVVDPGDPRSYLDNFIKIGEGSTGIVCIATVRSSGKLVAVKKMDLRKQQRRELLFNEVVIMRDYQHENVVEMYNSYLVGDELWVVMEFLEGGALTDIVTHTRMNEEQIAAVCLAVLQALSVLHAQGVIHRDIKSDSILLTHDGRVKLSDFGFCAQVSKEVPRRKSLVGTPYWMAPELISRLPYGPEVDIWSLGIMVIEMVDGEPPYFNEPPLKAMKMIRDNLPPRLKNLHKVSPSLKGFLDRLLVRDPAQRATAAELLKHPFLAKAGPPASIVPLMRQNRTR
Chain of Ribosomal protein S6 kinase beta-1 (Homo sapiens) (P23443 whole entry, looked up): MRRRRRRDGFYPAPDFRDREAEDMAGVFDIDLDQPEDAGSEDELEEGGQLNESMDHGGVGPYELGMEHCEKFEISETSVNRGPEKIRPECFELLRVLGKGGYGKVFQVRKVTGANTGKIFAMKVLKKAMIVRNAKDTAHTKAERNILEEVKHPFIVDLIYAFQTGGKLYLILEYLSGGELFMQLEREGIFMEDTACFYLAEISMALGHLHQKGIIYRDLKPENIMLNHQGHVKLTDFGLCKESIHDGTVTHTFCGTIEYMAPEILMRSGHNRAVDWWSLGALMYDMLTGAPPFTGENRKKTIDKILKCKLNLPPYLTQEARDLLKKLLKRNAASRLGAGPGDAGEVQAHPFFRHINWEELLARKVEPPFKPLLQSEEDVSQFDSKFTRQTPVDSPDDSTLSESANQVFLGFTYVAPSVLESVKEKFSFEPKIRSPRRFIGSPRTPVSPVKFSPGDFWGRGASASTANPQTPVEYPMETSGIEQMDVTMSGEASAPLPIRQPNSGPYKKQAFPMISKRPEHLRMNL
Chain of ALK tyrosine kinase receptor (Homo sapiens) (Q9UM73 19-1620 limits assumed): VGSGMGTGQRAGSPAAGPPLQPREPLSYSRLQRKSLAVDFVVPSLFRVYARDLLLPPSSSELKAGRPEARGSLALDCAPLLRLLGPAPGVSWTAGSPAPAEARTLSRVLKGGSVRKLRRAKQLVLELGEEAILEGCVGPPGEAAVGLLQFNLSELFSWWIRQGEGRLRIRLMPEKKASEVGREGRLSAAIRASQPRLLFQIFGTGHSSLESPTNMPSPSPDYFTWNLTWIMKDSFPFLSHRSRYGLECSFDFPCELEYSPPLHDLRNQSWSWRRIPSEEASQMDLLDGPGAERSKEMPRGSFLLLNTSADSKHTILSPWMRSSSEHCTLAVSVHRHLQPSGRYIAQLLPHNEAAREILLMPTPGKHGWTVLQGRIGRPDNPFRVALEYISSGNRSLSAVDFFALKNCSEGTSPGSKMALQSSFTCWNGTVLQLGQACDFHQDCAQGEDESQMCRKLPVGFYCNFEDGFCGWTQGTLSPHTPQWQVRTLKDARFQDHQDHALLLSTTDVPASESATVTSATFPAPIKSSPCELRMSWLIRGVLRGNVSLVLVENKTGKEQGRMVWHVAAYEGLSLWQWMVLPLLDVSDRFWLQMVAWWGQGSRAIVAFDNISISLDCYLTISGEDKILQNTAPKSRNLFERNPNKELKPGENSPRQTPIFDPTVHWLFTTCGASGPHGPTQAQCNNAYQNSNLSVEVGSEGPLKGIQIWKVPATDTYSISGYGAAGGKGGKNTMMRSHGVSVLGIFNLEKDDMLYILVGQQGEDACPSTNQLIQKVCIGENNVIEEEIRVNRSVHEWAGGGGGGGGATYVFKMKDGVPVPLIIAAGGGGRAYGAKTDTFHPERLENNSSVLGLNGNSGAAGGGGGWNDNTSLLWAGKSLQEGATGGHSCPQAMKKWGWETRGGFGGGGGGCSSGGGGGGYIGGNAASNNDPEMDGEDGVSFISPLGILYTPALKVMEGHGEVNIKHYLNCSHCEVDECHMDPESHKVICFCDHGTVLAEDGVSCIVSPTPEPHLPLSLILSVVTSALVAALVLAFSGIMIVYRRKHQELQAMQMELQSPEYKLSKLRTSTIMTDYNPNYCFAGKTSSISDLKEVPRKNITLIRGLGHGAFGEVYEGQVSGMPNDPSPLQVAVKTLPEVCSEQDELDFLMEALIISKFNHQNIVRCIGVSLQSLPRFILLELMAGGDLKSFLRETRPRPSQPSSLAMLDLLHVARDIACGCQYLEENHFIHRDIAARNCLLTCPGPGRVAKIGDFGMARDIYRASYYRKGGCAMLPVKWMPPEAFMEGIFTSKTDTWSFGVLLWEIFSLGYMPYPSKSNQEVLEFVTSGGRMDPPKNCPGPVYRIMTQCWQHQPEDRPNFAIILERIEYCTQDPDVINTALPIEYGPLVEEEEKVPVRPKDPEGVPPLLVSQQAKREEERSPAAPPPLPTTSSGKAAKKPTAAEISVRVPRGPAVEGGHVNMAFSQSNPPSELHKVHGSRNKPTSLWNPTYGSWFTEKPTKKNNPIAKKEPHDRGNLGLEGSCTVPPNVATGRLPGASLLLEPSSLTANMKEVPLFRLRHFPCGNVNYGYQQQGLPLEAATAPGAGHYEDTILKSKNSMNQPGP

With `CCN(CC)CCCCN1c2ccccc2Oc2ccc(Cl)cc21`, the residual activity in test [1] was 79%; in test [2] it was 90%; in test [3] it was 106% (inactive); in test [4], 113%; in test [5], 116% (inactive); in [6], 115% (inactive). For the same molecule, the residual activity in test [7] came out at 113%; in [8] it was 96%; in test [9] it was 117%; in [10], 120%; in test [11] it was 107%; in [12], 97%. The residual activity was 100% in test [13]; 90% in test [14]; 104% in test [15]; 109% in [16]; 13% in [17]; 113% in [18]. Besides, the residual activity came to 81% in [19] and 92% in test [20].

For the molecule `Cc1cc2ncc(-c3ccccc3)nc2cc1C`, the residual activity in test [1] is 80%; in test [2], 52%; in [3], 104% (inactive); in test [4] it was 102%; in test [5], 106% (inactive); in test [6] it was 101% (inactive). The residual activity turned out to be 105% in test [7]; 91% in test [8]; 97% in test [9]; 94% in [10]; 104% in test [11]; 88% in test [12]. The residual activity was 92% in test [14]; 94% in test [15]; 77% in test [16]; 59% in test [19]; 82% in test [20].

Regarding `Cn1nc2c3c(cccc31)C(=O)c1ccccc1-2`, the residual activity in [1] is 70%; in test [2], 62%; in test [3], 108% (inactive); in test [4], 104%; in test [5], 107% (inactive); in [6], 86% (inactive). Further, the residual activity worked out at 87% in [8]; 102% in test [9]; 98% in test [10]; 97% in [11]; 87% in [12]; 86% in [13]. Besides, the residual activity in [15] was found to be 108%; in test [17] it was 95%; in test [18], 61%; in test [19], 31%; in test [20] it was 72%.

With `CC[n+]1c(/C=C/N(C)c2ccccc2)n(-c2ccccc2)c2ccc(-c3nc4ccccc4s3)cc21`, the residual activity in test [1] is 130%; in [2], 71%; in test [3], 108% (inactive); in test [4], 88%; in test [5] it was 117% (inactive); in [6], 138% (inactive). The residual activity in test [8] is 89%; in [9] it was 109%; in test [10] it was 81%; in test [11] it was 103%; in test [12], 100%; in test [13], 104%. For the same molecule, the residual activity in test [14] amounted to 119%; in test [15], 102%; in test [16], 96%; in test [17] it was 43%; in test [18], 110%; in test [19], 77%. In addition, the residual activity in test [20] was found to be 88%.

For the molecule `COc1cc2ncnc(Nc3ccc(NC(=O)c4ccccc4)cc3)c2cc1OC`, the residual activity in test [1] was 67%; in [2], 38%; in [3], 103% (inactive); in test [6], 86% (inactive); in test [8], 97%; in [10], 89%. The residual activity amounted to 101% in test [11]; 103% in test [12]; 89% in [13]; 68% in test [14]; 108% in test [15]; 92% in [16]. Further, the residual activity in test [17] turned out to be 67%; in test [18] it was 13%; in test [19], 1%; in test [20], 107%.

As for `O=C1Nc2cc(Br)ccc2/C1=C1/Nc2ccccc2/C1=N\O`, the residual activity is 30% in test [1]; 29% in [2]; 108% (inactive) in [3]; 106% in [4]; 102% (inactive) in test [5]; 85% (inactive) in test [6]. Besides, the residual activity worked out at 79% in test [7]; 85% in [8]; 75% in [9]; 88% in test [10]; 30% in [11]; 25% in [12]. Moreover, the residual activity in [13] stood at 39%; in test [14], 55%; in [15], 51%; in [16], 21%; in test [17], 115%; in test [18], 14%. Further, the figures for the residual activity in test [19] and in [20] were 2% and 35%, respectively.

For `Cc1cc(Nc2nc(-c3ccccc3)nc3ccccc23)n[nH]1`, the residual activity is 46% in [1]; 10% in test [2]; 105% (inactive) in [3]; 105% in [4]; 105% (inactive) in test [5]; 45% in [10]. Besides, the residual activity in test [11] was determined as 9%; in [12] it was 2%; in [13], 21%; in [14], 3%; in test [15] it was 47%; in test [16], 7%. The residual activity worked out at 121% in test [17], 13% in test [18], 0% in test [19] and 70% in [20].

For `COc1cc2ncc(-c3ccccc3)nc2cc1OC`, the residual activity in test [1] was 63%; in test [2], 47%; in [3], 80% (inactive); in [4] it was 89%; in test [7], 100%; in test [8], 93%. The residual activity worked out at 93% in [12]; 92% in [15]; 74% in test [16]; 93% in test [17]; 96% in [18]; 56% in test [19].

For `CC(=O)c1ccc(N2CCOCC2)cc1O`, the residual activity was 55% in test [1]; 46% in [2]; 98% (inactive) in [5]; 97% in [7]; 83% in test [8]; 104% in [9]. Besides, the residual activity in test [10] turned out to be 97%; in test [11] it was 100%; in [12], 90%; in test [13] it was 97%; in [14], 91%; in test [15], 95%. In addition, the residual activity in test [16] was found to be 107%; in test [17], 88%; in [18], 94%; in test [19], 73%; in [20], 80%.

As for `Cc1cccc(-c2[nH]c(C(C)(C)C)nc2-c2ccc3c(c2)OCO3)n1`, the residual activity in test [1] is 93%; in test [2], 65%; in test [3], 90% (inactive); in test [4] it was 107%; in test [5], 94% (inactive); in [6], 95% (inactive). Further, the residual activity was 94% in test [7]; 87% in test [8]; 103% in [9]; 91% in test [10]; 97% in test [11]; 88% in [12]. Also, the residual activity is 87% in [13]; 102% in test [14]; 90% in [18]; 67% in [19]; 82% in test [20].

On to `CO[C@H]1C[C@@H]2CC[C@@H](C)[C@@](O)(O2)C(=O)C(=O)N2CCCC[C@H]2C(=O)O[C@H]([C@H](C)C[C@@H]2CC[C@@H](O)[C@H](OC)C2)CC(=O)[C@H](C)/C=C(\C)[C@@H](O)[C@@H](OC)C(=O)[C@H](C)C[C@H](C)/C=C/C=C/C=C/1C`, for which the residual activity is 92% in test [1]; 147% in test [2]; 97% (inactive) in test [3]; 118% in test [4]; 97% (inactive) in test [5]; 115% (inactive) in test [6]. Besides, the residual activity in [7] worked out at 101%; in [8], 91%; in [9] it was 101%; in test [10], 95%; in test [11], 89%; in test [12], 88%. Moreover, the residual activity came to 97% in [13]; 109% in test [14]; 106% in test [15]; 136% in test [16]; 82% in test [18]; 63% in [19]. In test [20], the residual activity amounted to 82%.

As to `CN(C)c1ccc(/C=C2\C(=O)Nc3ccccc32)cc1`, the residual activity was 69% in test [1]; 29% in [2]; 108% (inactive) in [3]; 107% in test [4]; 118% (inactive) in test [5]; 116% (inactive) in [6]. Further, the residual activity was found to be 110% in test [7]; 88% in test [8]; 96% in test [9]; 100% in [10]; 100% in [11]; 83% in test [12]. In addition, the residual activity is 95% in [13]; 77% in [14]; 83% in test [15]; 77% in [16]; 23% in test [17]; 89% in test [18]. In addition, the residual activity in test [19] is 62%; in test [20], 80%.

`COc1cc2ncnc(Nc3ccc(O)c(Br)c3)c2cc1OC`: the residual activity in [1] is 60%; in [2], 31%; in test [3] it was 86% (inactive); in test [4], 110%; in [5] it was 99% (inactive); in test [6], 96% (inactive). Moreover, the residual activity is 69% in [7]; 30% in test [8]; 104% in test [9]; 80% in [10]; 89% in test [11]; 77% in test [12]. Also, the residual activity is 98% in [13]; 98% in [14]; 123% in test [15]; 104% in [16]; 8% in test [17]; 14% in [18]. Also, the results for the residual activity in [19] and in [20] were 1% and 19%, respectively.

On to `Nc1nc(Nc2ccc(S(N)(=O)=O)cc2)nn1C(=S)Nc1c(F)cccc1F`, for which the residual activity in test [1] is 14%; in test [2], 11%; in [3], 89% (inactive); in test [4], 44%; in test [7] it was 17%; in [8], 3%. Further, the residual activity is 47% in test [9]; 7% in test [10]; 6% in test [11]; 0% in [12]; 9% in test [13]; 1% in test [14]. For the same molecule, the residual activity is 14% in [15]; 4% in test [16]; 89% in [17]; 9% in test [18]; 0% in [19]; 16% in test [20].
